Test results published in PubChem BioAssay (EPA / NIEHS).
The source made the active and inactive calls. The calls were made as follows: active = hit-call score of the fitted dose curve at least 0.9, where 1 is the maximum; inactive = score below 0.9.

How the values were obtained:
Conditions in all cases: mRNA level, 48 h; actives raise or lower the signal
[1] = read-out: Lipase C (LIPC), LIPC (gene 3990); test: LTEA_HepaRG_LIPC: Life Technologies and Expression Analysis (LTEA) Assay for Lipase C (LIPC) using HepaRG (AID 2283514)
Procedure, shortened: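 Read-out is LIPC transcript level by TaqMan qRT-PCR, normalized to three housekeeping genes, after 48 h chemical treatment of human HepaRG liver cells. Curves span eight concentrations topping at 100 uM; activity in either direction scored relative to 0.5% DMSO.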

[2] = read-out: Lipoprotein lipase (LPL), LPL (gene 4023); test: LTEA_HepaRG_LPL: Life Technologies and Expression Analysis (LTEA) Assay for Lipoprotein lipase (LPL) using HepaRG (AID 2283515)
Procedure, shortened: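 Read-out is LPL transcript level by qRT-PCR, normalized to three housekeeping genes and fitted bidirectionally against the DMSO control. Human HepaRG cells received chemicals for 48 h at up to 100 uM.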

[3] = read-out: MicroRNA 122 (MIR122), gene 406906; test: LTEA_HepaRG_MIR122: Life Technologies and Expression Analysis (LTEA) Assay for MicroRNA 122 (MIR122) using HepaRG (AID 2283516); also: the transcript read is the microRNA miR-122
Procedure, shortened: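 HepaRG, 48 h exposure, 8-pt half-log from 100 uM, 0.5% DMSO; TaqMan qRT-PCR; bidirectional fit vs DMSO.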

[4] = read-out: matrix metalloproteinase-10 (MMP10), MMP10 (gene 4319); test: LTEA_HepaRG_MMP10: Life Technologies and Expression Analysis (LTEA) Assay for matrix metalloproteinase-10 (MMP10) using HepaRG (AID 2283517)
Procedure, shortened: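 Gain or loss of MMP10 mRNA is fitted relative to the 0.5% DMSO vehicle. The human hepatic line HepaRG receives a 48-hour serum-free exposure, in duplicate, with a maximum concentration of 100 uM.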

MYC, MYC (gene 4609) = test: LTEA_HepaRG_MYC: Life Technologies and Expression Analysis (LTEA) Assay for MYC using HepaRG (AID 2283518)
Procedure, shortened: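 Cells are thawed, plated and cultured 48 h, then treated for 48 h with test chemicals (eight half-log concentrations from 100 uM, 0.5% DMSO vehicle). RNA is isolated and MYC expression quantified by qRT-PCR against three housekeeping genes.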

[5] = read-out: matrix metalloproteinase-3 (MMP3), MMP3 (gene 4314); test: LTEA_HepaRG_MMP3: Life Technologies and Expression Analysis (LTEA) Assay for matrix metalloproteinase-3 (MMP3) using HepaRG (AID 2283519)
Procedure, shortened: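 HepaRG, human; 48 h dosing, 8 conc. (max 100 uM, half-log), duplicate, 0.5% DMSO. Readout: MMP3 transcript by Fluidigm TaqMan qRT-PCR, ACTB/GAPDH/POLR2A-normalised. Gain or loss fitted vs DMSO.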

[6] = read-out: Paternally Expressed 10 (PEG10), PEG10 (gene 23089); test: LTEA_HepaRG_PEG10: Life Technologies and Expression Analysis (LTEA) Assay for Paternally Expressed 10 (PEG10) using HepaRG (AID 2283520);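 as to AC50: PEG10 transcript by qRT-PCR normalised to ACTB GAPDH and POLR2A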
Procedure, shortened: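 Chemicals tested on HepaRG cells for 48 h, highest concentration 100 uM. PEG10 expression assessed by qRT-PCR relative to DMSO control.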

[7] = read-out: Phosphatase and tensin (PTEN), PTEN (gene 5728); test: LTEA_HepaRG_PTEN: Life Technologies and Expression Analysis (LTEA) Assay for Phosphatase and tensin (PTEN) using HepaRG (AID 2283523)
Procedure, shortened: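 Read-out is PTEN transcript level by multiplexed TaqMan qRT-PCR after 48 h chemical treatment of human HepaRG cultures in serum-free induction medium. Concentrations spanned 100 uM downward in half-log steps, 0.5% DMSO throughout; activity fitted in both directions against vehicle.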

[8] = read-out: solute carrier (SLC22A1), SLC22A1 (gene 6580); test: LTEA_HepaRG_SLC22A1: Life Technologies and Expression Analysis (LTEA) Assay for solute carrier (SLC22A1) using HepaRG (AID 2283524);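 as to AC50: differentiated human HepaRG liver cells in serum-free induction medium; TaqMan qRT-PCR normalized to ACTB GAPDH and POLR2A housekeeping genes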
Procedure, shortened: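 HepaRG (human liver line), 48 h dosing in serum-free induction medium; 8 conc., half-log down from 100 uM, 0.5% DMSO vehicle, duplicates. Endpoint: SLC22A1 mRNA, qRT-PCR, housekeeping-normalized; gain/loss fit vs DMSO.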

[9] = read-out: Pyruvate Dehydrogenase Kinase 4 (PDK4), PDK4 (gene 5166); test: LTEA_HepaRG_PDK4: Life Technologies and Expression Analysis (LTEA) Assay for Pyruvate Dehydrogenase Kinase 4 (PDK4) using HepaRG (AID 2283525)
Procedure, shortened: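 In this multiplexed human HepaRG expression assay, cells are treated 48 h with test chemicals across an eight-point range starting at 100 uM. PDK4 mRNA changes, normalized to ACTB/GAPDH/POLR2A, are fitted in both directions relative to vehicle.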

[10] = read-out: NAD(P)H dehydrogenase [quinone] 1 (NQO1), NQO1 (gene 1728); test: LTEA_HepaRG_NQO1: Life Technologies and Expression Analysis (LTEA) Assay for NAD(P)H dehydrogenase [quinone] 1 (NQO1) using HepaRG (AID 2283526)
Procedure, shortened: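 Human HepaRG hepatic cells received chemicals for 48 h in serum-free induction medium with 0.5% DMSO, up to 100 uM. Expression was assessed by TaqMan qRT-PCR against housekeeping controls and fitted bidirectionally against DMSO.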

[11] = read-out: Nuclear factor erythroid 2-related factor 2 (Homo sapiens) (UniProt Q16236); test: LTEA_HepaRG_NFE2L2: Life Technologies and Expression Analysis (LTEA) Assay for Nuclear factor erythroid 2-related factor 2 (NFE2L2) Transcription Factor using HepaRG (AID 2283527)
Procedure, shortened: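 Transcript level of NFE2L2 is the read-out, measured by microfluidic TaqMan qRT-PCR and normalized to three housekeeping genes. Human HepaRG cultures received test chemical for 48 h at up to 100 uM in half-log steps. Gain or loss of signal is fitted relative to 0.5% DMSO.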

[12] = read-out: succinate dehydrogenase complex iron sulfur subunit B (SDHB), SDHB (gene 6390); test: LTEA_HepaRG_SDHB: Life Technologies and Expression Analysis (LTEA) Assay for succinate dehydrogenase complex iron sulfur subunit B (SDHB) using HepaRG (AID 2283528)
Procedure, shortened: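 A human HepaRG culture in serum-free induction medium received test chemicals for 48 h over an eight-point range capped at 100 uM. SDHB expression change was quantified by qRT-PCR.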

[13] = read-out: Signal transducer and activator of transcription 3 (Homo sapiens) (UniProt P40763); test: LTEA_HepaRG_STAT3: Life Technologies and Expression Analysis (LTEA) Assay for Signal transducer and activator of transcription (STAT3) using HepaRG (AID 2283529)
Procedure, shortened: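 Read-out is STAT3 mRNA level by qRT-PCR, normalized to three housekeeping genes, in human HepaRG liver cells treated for 48 h. Concentrations ran from 100 uM downward in half-log steps; curves were fitted for gain or loss relative to 0.5% DMSO.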

[14] = read-out: solute carrier (SLCO1B1), SLCO1B1 (gene 10599); test: LTEA_HepaRG_SLCO1B1: Life Technologies and Expression Analysis (LTEA) Assay for solute carrier (SLCO1B1) using HepaRG (AID 2283530)
Procedure, shortened: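 Gain or loss of SLCO1B1 mRNA is fitted against the 0.5% DMSO vehicle in human HepaRG liver cells treated 48 h at up to 100 uM in half-log steps. Expression comes from qRT-PCR normalized to endogenous controls.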

[15] = read-out: sulfotransferase 2A1 (SULT2A1), SULT2A1 (gene 6822); test: LTEA_HepaRG_SULT2A1: Life Technologies and Expression Analysis (LTEA) Assay for sulfotransferase 2A1 (SULT2A1) using HepaRG (AID 2283531)
Procedure, shortened: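 Cells were plated and cultured 48 h, switched to serum-free induction medium, then dosed in duplicate for 48 h (8 concentrations, max 100 uM). RNA was isolated and SULT2A1 expression measured by qRT-PCR; gain or loss of signal fitted relative to DMSO.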

[16] = read-out: Transforming Growth Factor (TGFA), TGFA (gene 7039); test: LTEA_HepaRG_TGFA: Life Technologies and Expression Analysis (LTEA) Assay for Transforming Growth Factor (TGFA) using HepaRG (AID 2283532)
Procedure, shortened: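 HepaRG (human liver line), 48 h exposure, 8 conc. half-log down from 100 uM, 0.5% DMSO vehicle, duplicates; serum-free induction medium. TGFA mRNA by TaqMan qRT-PCR, ACTB/GAPDH/POLR2A normalization; gain/loss fit vs DMSO.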

[17] = read-out: Transforming Growth Factor (TGFB1), TGFB1 (gene 7040); test: LTEA_HepaRG_TGFB1: Life Technologies and Expression Analysis (LTEA) Assay for Transforming Growth Factor (TGFB1) Transporter using HepaRG (AID 2283533)
Procedure, shortened: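 Expression change of TGFB1 in human HepaRG cells is measured after a 48 h chemical exposure, up to 100 uM in 0.5% DMSO vehicle. Curves are fitted in both directions relative to the DMSO baseline.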

Measured: AC50

Sequence of Nuclear factor erythroid 2-related factor 2 (Homo sapiens) (Q16236 whole entry, looked up): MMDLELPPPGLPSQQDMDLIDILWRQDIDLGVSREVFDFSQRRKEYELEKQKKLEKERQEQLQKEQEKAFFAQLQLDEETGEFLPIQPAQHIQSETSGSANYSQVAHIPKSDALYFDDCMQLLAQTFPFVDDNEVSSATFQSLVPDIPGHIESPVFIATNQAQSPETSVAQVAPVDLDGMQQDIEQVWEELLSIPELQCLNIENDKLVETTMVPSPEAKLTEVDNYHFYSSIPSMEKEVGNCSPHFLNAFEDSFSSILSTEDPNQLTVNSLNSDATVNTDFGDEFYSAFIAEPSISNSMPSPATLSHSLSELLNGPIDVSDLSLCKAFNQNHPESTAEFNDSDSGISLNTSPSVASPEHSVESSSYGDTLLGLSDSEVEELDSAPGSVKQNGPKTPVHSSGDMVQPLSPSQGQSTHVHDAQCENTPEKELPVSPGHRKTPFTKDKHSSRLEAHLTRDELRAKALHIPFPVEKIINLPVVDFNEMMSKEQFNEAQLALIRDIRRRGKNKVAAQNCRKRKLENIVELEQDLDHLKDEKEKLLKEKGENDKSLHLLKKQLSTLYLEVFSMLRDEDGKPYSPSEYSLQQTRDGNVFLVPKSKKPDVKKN
Sequence of Signal transducer and activator of transcription 3 (Homo sapiens) (P40763 whole entry, looked up): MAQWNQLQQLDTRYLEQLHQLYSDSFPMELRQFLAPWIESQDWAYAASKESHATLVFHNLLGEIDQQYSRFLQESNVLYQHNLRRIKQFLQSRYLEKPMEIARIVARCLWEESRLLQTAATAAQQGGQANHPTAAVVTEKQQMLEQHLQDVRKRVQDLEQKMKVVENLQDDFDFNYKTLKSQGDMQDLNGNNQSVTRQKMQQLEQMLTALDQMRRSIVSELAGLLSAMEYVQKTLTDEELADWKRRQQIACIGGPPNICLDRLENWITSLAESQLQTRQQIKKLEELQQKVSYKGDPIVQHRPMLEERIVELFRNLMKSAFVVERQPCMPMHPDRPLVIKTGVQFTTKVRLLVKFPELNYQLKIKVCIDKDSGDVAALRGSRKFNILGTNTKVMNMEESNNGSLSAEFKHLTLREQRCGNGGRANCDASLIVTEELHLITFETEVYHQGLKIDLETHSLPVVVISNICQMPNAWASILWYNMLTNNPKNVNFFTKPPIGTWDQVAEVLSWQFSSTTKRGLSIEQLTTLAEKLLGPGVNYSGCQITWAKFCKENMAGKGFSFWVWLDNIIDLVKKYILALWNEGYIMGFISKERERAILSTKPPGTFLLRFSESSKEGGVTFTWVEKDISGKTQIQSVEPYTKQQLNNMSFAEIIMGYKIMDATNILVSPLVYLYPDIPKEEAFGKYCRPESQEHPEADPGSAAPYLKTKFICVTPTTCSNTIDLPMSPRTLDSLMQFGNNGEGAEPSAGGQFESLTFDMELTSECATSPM

O=C1CCCO1
active: [2] 50 µM | [5] 83.1 µM | [7] 82.9 µM | [10] 50 µM
inactive: all other assays above

CCCCCCCCCCCCCN1CC(C)OC(C)C1 (centres undefined)
not listed: [14]
inactive: all other assays above

Nc1ccc(N=Nc2ccccc2)cc1
inactive: [4] | MYC, MYC (gene 4609) | [5] | [10] | [11] | [13] | [16]
active: [1] 12.8 µM | [2] 22.3 µM | [3] 18.1 µM | [6] 18.4 µM | [7] 25 µM | [8] 13.6 µM | [9] 13.4 µM | [12] 18.8 µM | [15] 22.4 µM | [17] 13.1 µM

COC(=O)c1ccccc1N
inactive: all assays above

Oc1ccc2ccc3cccc4ccc1c2c34
inactive: all assays above

CNC(=O)Oc1cccc2c1OC(C)(C)C2
active: [9] 4.56 µM
not listed: [14]
inactive: all other assays above

CC(C)(C)OOC(C)(C)CCC(C)(C)OOC(C)(C)C
not listed: [11]
inactive: all other assays above

O=C(Oc1ccc(Br)cc1)N1CCN2CCC1CC2
active: [2] 74.4 µM
not listed: [14]
inactive: all other assays above

CC(C)N(Cc1ccccc1)C(=O)C(C)(C)C
active: [6] 28.8 µM
not listed: [14]
inactive: all other assays above

Cn1cc(-c2ccccc2)c(=O)c(-c2cccc(C(F)(F)F)c2)c1
active: [6] 23.5 µM | [9] 50 µM | [11] 20.9 µM | [15] 9.92 µM
inactive: all other assays above

CCNS(=O)(=O)C(F)(F)C(F)(F)C(F)(F)C(F)(F)C(F)(F)C(F)(F)C(F)(F)C(F)(F)F
active: [3] 48.2 µM | [6] 15.5 µM | [8] 40.5 µM | [9] 30.4 µM
not listed: [14]
inactive: all other assays above

COc1cc(C=O)cc2c1[C@H](COC(N)=O)[C@]1(OC(C)=O)ON2C[C@H]2[C@@H]1N2C(C)=O
inactive: [1] | [3] | MYC, MYC (gene 4609) | [6] | [10] | [13] | [15]
active: [2] 0.272 µM | [4] 1.58 µM | [5] 1.44 µM | [7] 29.9 µM | [8] 0.58 µM | [9] 95.3 µM | [11] 93.1 µM | [12] 93.4 µM | [14] 0.733 µM | [16] 1.46 µM | [17] 3.38 µM

CCCCOC(=O)c1ccccc1C(=O)OCc1ccccc1
not listed: [14]
inactive: all other assays above

Cc1ccc(N)c(N)c1
inactive: all assays above
